Screening data deposited in PubChem BioAssay by National Center for Advancing Translational Sciences (NCATS).
Compounds with a hit are over-represented: about 2.8% of the library has one in this group of screens.
DRD3 agonist – D3 dopamine receptor (human) agonism; D3R DiscoveRx beta-arrestin cells, luminescence, 90 min; P35462; max activation, %; 410,000 compounds, 0.58% hits; in the data active = max activation above about 30%; note: 0% is about no effect
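Agonist mode: compounds and dopamine controls were applied to plated cells for 90 min at 37 degrees C after an overnight attachment at 1500 cells/well. Luminescent read-out followed 30 - 60 minutes at room temperature with DiscoveRx detection reagent.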
B2AR arrestin – recruits beta-arrestin to the human beta2-adrenergic receptor; P07550; beta-arrestin recruitment to beta2AR, cell-based reporter; Potency, µM (doses to about 46.1 µM), for inactives: at the top dose activation, most hits filed as activators; 330,000 compounds, 0.02% hits; active = well fitted activation curve with a large enough effect; inconclusive = small, poorly fitted or top-dose-only effect;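 note: potency is the fitted concentration of half-maximal effect; 0% = DMSO controls and full agonism = EC100 isoproterenol or metaproterenol; nearly all actives have a fitted effect of over 65% in size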
Target sequence (P07550 whole entry, looked up): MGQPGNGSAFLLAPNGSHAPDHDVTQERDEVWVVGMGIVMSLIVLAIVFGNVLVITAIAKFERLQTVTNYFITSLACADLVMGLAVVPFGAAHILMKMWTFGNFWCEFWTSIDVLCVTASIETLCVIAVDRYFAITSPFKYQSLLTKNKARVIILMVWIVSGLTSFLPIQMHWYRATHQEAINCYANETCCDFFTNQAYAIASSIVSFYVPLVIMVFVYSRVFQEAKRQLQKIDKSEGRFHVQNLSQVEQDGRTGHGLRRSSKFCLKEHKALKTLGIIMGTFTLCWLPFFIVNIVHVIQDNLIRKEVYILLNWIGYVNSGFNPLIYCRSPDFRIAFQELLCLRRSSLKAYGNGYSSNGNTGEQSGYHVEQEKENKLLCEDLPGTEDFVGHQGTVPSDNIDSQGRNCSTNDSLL
D3 antag – antagonists of human D3 dopamine receptor. max response, negative = inhibition, %. P35462. D3R cells, DiscoveRx beta-arrestin luminescence, antagonist mode; stronger effect = lower value. 360,000 compounds, 2.5% hits; in the data active = max response below about -50%; inconclusive = no clear call, values can overlap the other calls; note: % is set by controls: 0 for no effect and ±100 for the full control effect
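Cells plated overnight at 1500 cells/well, then exposed to library compounds with dopamine controls for 90 minutes at 37 degrees C. DiscoveRx reagent added for 30–60 minutes at room temperature; luminescence read, quantitative HTS format.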
Giardia killer – kills Giardia lamblia; Giardia lamblia trophozoite viability; 340,000 compounds, 0.15% hits; activity change, % at 7.66 µM, hits read low; in the data active = activity change below about -80%; inconclusive = between about -30% and that limit;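 note: parasites exposed to compound for two days anaerobically before the ATP read; % is set by controls: 0 for no effect and ±100 for the full control effect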
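Anaerobic 48 hrs incubation at 37 deg C of 100 trophozoites/well with test compounds; ATPLite 1-Step luminescence, 15-30 min RT, reports cellular ATP as viability.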
Starred values were filed as active, the others as inactive; i = inactive; ? = inconclusive; · = not tested or not shown.

SMILES	DRD3 agonist	B2AR arrestin	D3 antag	Giardia killer
COc1ccc(Cn2c(C)nc3c(c2=O)c2nc4ccccc4nc2n3Cc2ccco2)cc1	5	·	6	1
CCOC(=O)[C@H]1[C@H]2COc3ccc(OC)cc3[C@@H]2N2C(=O)c3cc(OC)ccc3NC(=O)[C@@]12C	5	0%	0	-18
CCC(=O)N1c2ccccc2CC1C(=O)NCCCN1CCN(c2cc(C)ccc2C)CC1 (stereo unspecified)	-30	·	·	·
CC(=O)Nc1cccc(C(=O)/C=C/c2ccc(F)cc2)c1	-14	0%	-14	-28
CCC(C)NC(=O)COC(=O)c1ccccc1OCC(=O)Nc1ccc(Br)cc1 (stereo unspecified)	-4	-1%	-8	-8
Cn1c(=O)c2nc(SCC(=O)Nc3ccc(Cl)c(Cl)c3)n(C)c2n(C)c1=O	6	·	·	·
O=C(Nc1ccc(Cl)cn1)c1ccc2nccnc2c1	2	-1%	5	6
CCOC(=O)c1c(C)[nH]c(CCC(=O)Nc2ccc(N(CC)CC)cc2C)c1C	-6	·	·	·
O=C(Nc1nnc(-c2ccccc2Cl)o1)c1ccc(S(=O)(=O)N2CCCCCC2)cc1	4	-1%	-30	-5
COc1ccc(C(=O)CSc2cc(C)[nH]c(=O)n2)cc1	-3	0%	-51*	-4
COC(=O)c1c(NC(=O)c2ccc(C)cc2)sc(Cc2ccccc2)c1C	-1	0%	-65*	-7
Cc1ccc(O)c(C(=O)CC(=O)c2ccccc2Cl)c1	2	0%	-9	-11
Cc1ccc(CN2CCN(c3cccc4[nH]ccc34)CC2)cc1	30	0%	-82*	7
Cc1ccccc1CS(=O)(=O)CCC(=O)NCCN1CCN(c2cccc(Cl)c2)CC1	-10	0%	-54*	-4
COc1cc(Br)c(C[N+]2(CCOCCC3CCC4CC3C4(C)C)CCOCC2)cc1OC (stereo unspecified)	0	·	·	·
COc1ccc(-c2noc(CCC(=O)N3CCN(c4cccc(F)c4)CC3)n2)cc1	34*	0%	100	-10
Cc1ccc(C(=O)c2c3ccccc3[n+]([O-])n2[C@@H](C)C(N)=O)cc1	-16	0%	-64*	-17
CCCCc1c(CCC)c(=N)c2ccccc2n1C	0	0%	-73*	7
CCOc1ccc(CCNC(=O)Cn2ccc3cc(S(=O)(=O)N4CCCCCC4)ccc32)cc1	-23	·	·	·
CC(C(=O)N1CCCc2c1c(=O)oc1ccc(O)cc21)N1CCc2ccccc2C1 (stereo unspecified)	-19	-1%	-9	8
C#C[C@]1(OC(C)=O)CC[C@H]2[C@@H]3CCC4=C/C(=N/O)CC[C@@H]4[C@H]3CC[C@@]21CC	37*	·	·	·
Cc1ccc(-n2c(SCC(=O)NCc3ccco3)nc3c([nH]c4ccccc43)c2=O)cc1	0	3%	-50*	25
COC(=O)[C@@]1(Cc2ccc(OC)cc2)[C@H]2c3cc(C(=O)N4CCCC4)n(CCn4cc([N+](=O)[O-])nc4C)c3C[C@H]2CN1C(=O)c1ccccc1	0	-1%	0	-83*
COc1ccccc1CNC(=O)N1CCN(S(=O)(=O)c2ccccc2)CC1	30*	0%	26	-9
Cc1ccc(-n2c(C)cc3c2CC(C)(C)CC3=O)cc1C	-5	0%	-88*	-1
SMILES	DRD3 agonist	B2AR arrestin	D3 antag	Giardia killer
Cc1c(CNC2CCC(C)CC2)c(C(=O)O)c(C)n1Cc1ccc(Cl)cc1 (stereo unspecified)	-8	·	·	·
Cc1oc(-c2cccs2)nc1CN1CC[C@@](O)(c2ccccc2)[C@H]2CCCC[C@@H]21	-12	0%	?	-12
CCOc1ccc(CN2CCC(n3nccc3NC(=O)CCCc3ccccc3)CC2)cc1	-2	-1%	-55*	-27
Cc1cn2c(=O)cc(COC(=O)c3ccc(NC(=O)c4ccc(C(C)(C)C)cc4)cc3)nc2s1	-2	·	·	·
COc1cc(OC)nc(C(NC(=O)C2CCN(Cc3ccc(N(C)C)cc3)CC2)c2ccc(F)cc2)n1 (stereo unspecified)	-15	·	?	·
Clc1nssc1=Nc1ccc(Br)cc1	5	1%	5	-11
COC(=O)Cc1ccc(OC2(C)CCN(Cc3csc4ccccc34)C2)cc1 (stereo unspecified)	-25	·	-86*	·
c1ccc(N2CCN(c3nnc(Cc4cccnc4)c4ccccc34)CC2)nc1	42*	-4%	7	20
CCOC(=O)C1CCCN(c2nc3c(S(=O)(=O)c4ccc(CC)cc4)nnn3c3ccsc23)C1 (stereo unspecified)	0	·	·	·
CCCn1c(=O)c(-c2nc3ccccc3[nH]2)c(O)c2ccccc21	8	-1%	-6	-19
COc1ccc(OC)c(NC2=NC3(CCCCC3)N=C(N)N2)c1	0	0%	-55*	11
CN(C)CCCN(C(=O)COc1ccccc1)c1nc2ccc(F)cc2s1	-10	0%	-6	14
CN(CCOC(=O)c1ccccc1)Cc1ccccc1	-8	0%	?	-21
Cc1ccc2nc(C)c(C(=O)N/N=C/c3ccco3)cc2c1	1	-1%	-9	2
COCC(C)NC(=O)NC(=O)c1ccc(Cl)cc1 (stereo unspecified)	-5	0%	-104*	4
Cc1ccccc1C(=O)NC1CCCN(Cc2ccccc2F)C1 (stereo unspecified)	0	0%	11	33
O=C(N/N=C/c1ccc([N+](=O)[O-])o1)C1CC1	-4	0%	-16	-85*
COc1ccc(-c2oc3ccc(N4CCOCC4)cc3c2C#CCO)cc1	18	·	95	-14
O=C1C2C3C=CC(C4CC34)C2C(=O)N1CCCCN1CCN(c2ccc(F)cc2)CC1 (stereo unspecified)	-32	·	-85*	4
Cc1ccc(C(=O)c2ccccc2C(=O)OCC(=O)Nc2cccc([N+](=O)[O-])c2)cc1	-15	0%	17	17
O=C(NC(c1ccc(-c2ccccc2)cc1)c1cnccn1)C1CCN(Cc2cccc(C(F)(F)F)c2)CC1 (stereo unspecified)	-5	·	0	·
O=C(O)c1cc2ccccc2c(N=Nc2cccnc2)c1O	-2	-1%	?	-82*
O=C(COc1ccccc1)OCc1cc(=O)n2nc(C3CC3)sc2n1	74*	·	·	·
CN1CCN(C(c2ccccn2)c2cc(Cl)c3cccnc3c2O)CC1 (stereo unspecified)	-18	?	-126*	7
CCN1CCN(CC(=O)Nc2nc3ccc(OC)cc3s2)CC1	-1	0%	-66*	15
SMILES	DRD3 agonist	B2AR arrestin	D3 antag	Giardia killer
CC1(C)CC(=O)C=C(NC2=CC3OC(c4ccccc4)OCC3OC2=O)C1 (stereo unspecified)	-4	-1%	-54*	-3
Cc1ccc(C)c(CN2C(=O)c3ccccc3S(=O)c3ccc(C(=O)NCCc4ccc(Cl)cc4)cc32)c1 (stereo unspecified)	-6	·	·	·
Cc1ccccc1N1CCN(CCCCN2C(=O)C3CCCN3C2=O)CC1 (stereo unspecified)	-14	-3%	-84*	-15
O=C(COC(=O)C1CC(=O)N(C2CCCCC2)C1)c1ccc(F)cc1 (stereo unspecified)	-7	0%	-58*	?
OC1(c2ccc(Cl)c(C(F)(F)F)c2)CCN(CCCC(c2ccc(F)cc2)c2ccc(F)cc2)CC1	-16	·	·	·
CCOC(=O)c1ccccc1NC(=O)CSc1nnnn1C1CCCCC1	-30	-1%	-77*	9
Cc1cc(C)nc(N2CCC(C(=O)N3CCN(c4cc(Cl)ccc4C)CC3)CC2)n1	65*	-1%	115	4
COc1ccc(NC(=O)c2nn(C)c3c2CS(=O)(=O)c2ccccc2-3)cc1Cl	-4	·	·	·
CCc1ccc2c(c1)NC(c1cccnc1)=NC(c1ccc(C(C)(C)C)cc1)=N2	-18	·	·	·
